In PubChem BioAssay (NCI) one finds growth data, which are given here for eight molecules.

Test systems include DU-145 prostate; K-562 leukemia; MALME-3M melanoma; MDA-MB-231 breast; RXF 393 renal; SF-268 CNS; SF-295 CNS; SF-539 CNS; UACC-257 melanoma; M14 melanoma; HCT-15 colon; HT29 colon; SNB-75 CNS; SNB-19 CNS; U251 CNS; PC-3 prostate; SK-MEL-5 melanoma; UACC-62 melanoma; LOX IMVI melanoma; SK-MEL-28 melanoma.
Common to all, as to experiment: NCI-60 one-dose screen, 48 h (100 = growth as untreated, 0 = no growth, -100 = all killed)
Common to all, as to conditions: 10 µM unless noted

The panel holds about 83,000 compounds, 20% with a hit somewhere; the sample as a whole holds those more often.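 48-hour exposure, single concentration, 96-well plates; percent growth endpoint where 0 means no net growth. Active: below 10.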 Values without a mark were called inactive. The source made the active and inactive calls.

As for `CCOC(=O)c1c(C)nc2c(c1N)/C(=C/c1cc(OC)c(OC)c(OC)c1)C(=O)N2c1ccc(OC)cc1`, the growth in the experiment with DU-145 prostate was 16.3%; in the experiment with K-562 leukemia, 23.4%; with MALME-3M melanoma, 76%; in the experiment with MDA-MB-231 breast, 67%; with RXF 393 renal, 87.2%; in the experiment on SF-268 CNS, 45.9%. In addition, the growth in the experiment on SF-295 CNS is 88.1%; in the experiment on SF-539 CNS, 80.2%; in the experiment with UACC-257 melanoma, 73.6%; with M14 melanoma, 43.6%; in the experiment on HCT-15 colon, 31.3%; in the experiment on HT29 colon, 26.2%. In addition, the growth in the experiment with SNB-75 CNS is 73.9%; with SNB-19 CNS it was 47.9%; in the experiment on U251 CNS it was 43.6%; in the experiment with PC-3 prostate, 50.1%; in the experiment on SK-MEL-5 melanoma, 69.5%; in the experiment on UACC-62 melanoma it was 67.3%. Also, the growth in the experiment with LOX IMVI melanoma is 14.6%; in the experiment on SK-MEL-28 melanoma it was 70.2%.

For `CCN(CC)CC(O)CNc1c2ccc(Cl)cc2nc2ccc(OC)cc12` (stereo not given), the growth is -26.4% (active) in the experiment on DU-145 prostate; -10.3% (active) with K-562 leukemia; -98.4% (active) with MALME-3M melanoma; -33.4% (active) in the experiment on MDA-MB-231 breast; -80.8% (active) in the experiment on RXF 393 renal; 14.8% in the experiment on SF-268 CNS. For the same molecule, the growth was 10.8% in the experiment with SF-295 CNS; -61.3% (active) in the experiment with SF-539 CNS; -87% (active) in the experiment on UACC-257 melanoma; -94.2% (active) in the experiment with M14 melanoma; -6.56% (active) with HCT-15 colon; -4.13% (active) with HT29 colon. Moreover, the growth was 58.4% in the experiment with SNB-75 CNS; 57.3% with SNB-19 CNS; -28.3% (active) with U251 CNS; 16.6% with PC-3 prostate; -92.5% (active) in the experiment with SK-MEL-5 melanoma; 64.8% in the experiment with UACC-62 melanoma. Also, the growth with LOX IMVI melanoma was -64.2% (active); in the experiment on SK-MEL-28 melanoma it was -96.6% (active).

Consider `N=C(N)c1ccc(-c2ccc(-c3ccc(Cl)c(Cl)c3)o2)cc1`, for which the growth with DU-145 prostate was 3.63% (active); in the experiment with K-562 leukemia it was -30.2% (active); with MALME-3M melanoma it was 53.6%; in the experiment on MDA-MB-231 breast, -61% (active); in the experiment with RXF 393 renal, 60.2%; with SF-268 CNS, 73.1%. For the same molecule, the growth was -80% (active) with SF-295 CNS; -89.1% (active) in the experiment with SF-539 CNS; 84.5% in the experiment on UACC-257 melanoma; 11.8% in the experiment with M14 melanoma; -55.7% (active) in the experiment on HCT-15 colon; -20.3% (active) in the experiment on HT29 colon. Besides, the growth with SNB-75 CNS was 78.6%; in the experiment with SNB-19 CNS it was 25.4%; in the experiment on U251 CNS, -36.9% (active); with PC-3 prostate, 47.4%; in the experiment on SK-MEL-5 melanoma, 83.5%; in the experiment with UACC-62 melanoma it was 93.5%. Also, the growth with LOX IMVI melanoma was -96% (active); in the experiment with SK-MEL-28 melanoma, 59.7%.

Consider `CCN(CCO)CC(=O)c1cc(Cl)cc(Cl)c1Cl`, for which the growth in the experiment on DU-145 prostate is 103%; in the experiment with K-562 leukemia it was 99.2%; with MALME-3M melanoma, 98.2%; with MDA-MB-231 breast it was 103%; in the experiment with RXF 393 renal, 93.7%; with SF-268 CNS, 97.5%. In addition, the growth is 97.8% in the experiment on SF-295 CNS; 104% in the experiment on SF-539 CNS; 102% with UACC-257 melanoma; 99.2% with M14 melanoma; 101% with HCT-15 colon; 81.8% in the experiment on HT29 colon. The growth in the experiment with SNB-75 CNS was 95.3%; in the experiment on SNB-19 CNS it was 105%; with U251 CNS it was 101%; with PC-3 prostate, 84%; in the experiment on SK-MEL-5 melanoma, 105%; in the experiment with UACC-62 melanoma, 98.3%. Besides, the values for the growth with LOX IMVI melanoma and in the experiment with SK-MEL-28 melanoma were 99.6% and 111%, respectively.

For the molecule `c1ccc2c(c1)ncn2-c1nc2ccccc2n2c1nc1ccccc12`, the growth with DU-145 prostate is 89%; with K-562 leukemia, 82.9%; in the experiment with MALME-3M melanoma, 128%; in the experiment with MDA-MB-231 breast, 80.7%; in the experiment on RXF 393 renal it was 88.8%; with SF-268 CNS it was 94.3%. Also, the growth is 90.2% with SF-295 CNS; 79.8% with SF-539 CNS; 104% with UACC-257 melanoma; 91.1% in the experiment with M14 melanoma; 43.1% in the experiment with HCT-15 colon; 40.9% in the experiment on HT29 colon. Also, the growth in the experiment with SNB-75 CNS was 81.3%; in the experiment with SNB-19 CNS it was 86.8%; with U251 CNS it was 87.6%; in the experiment on PC-3 prostate, 72.4%; in the experiment with SK-MEL-5 melanoma, 55.8%; with UACC-62 melanoma, 77.3%. The growth with LOX IMVI melanoma is 79.1%; in the experiment with SK-MEL-28 melanoma, 107%.

For `COc1ccccc1NC(=O)Nc1ccc(-c2nc3ccccc3o2)cc1`, the growth with DU-145 prostate is 101%; in the experiment on K-562 leukemia, 83.4%; with MALME-3M melanoma, 95.3%; in the experiment with MDA-MB-231 breast, 98.5%; in the experiment on RXF 393 renal, 108%; with SF-268 CNS it was 104%. For the same molecule, the growth in the experiment with SF-295 CNS is 96.8%; in the experiment with SF-539 CNS, 96.7%; in the experiment with UACC-257 melanoma it was 101%; in the experiment on M14 melanoma, 102%; with HCT-15 colon, 96.9%; in the experiment with HT29 colon, 132%. The growth in the experiment with SNB-75 CNS was 109%; with SNB-19 CNS, 94.8%; with U251 CNS, 93.6%; in the experiment with PC-3 prostate, 95.6%; in the experiment with SK-MEL-5 melanoma, 92.6%; with UACC-62 melanoma it was 98.7%. In addition, the growth is 97.9% with LOX IMVI melanoma and 111% with SK-MEL-28 melanoma.

`CSc1nc2sc3cc(Cl)ccc3n2c(=N)c1C#N`: the growth is 96.1% in the experiment with DU-145 prostate; 110% with K-562 leukemia; 40.1% in the experiment on MALME-3M melanoma; 72.8% in the experiment on MDA-MB-231 breast; -0.36% (active) in the experiment on RXF 393 renal; 47.3% in the experiment on SF-268 CNS. In addition, the growth in the experiment on SF-295 CNS is 26.1%; in the experiment on SF-539 CNS it was 70.2%; in the experiment with UACC-257 melanoma, 45.7%; in the experiment on M14 melanoma, 82.4%; in the experiment with HCT-15 colon, 94.7%; in the experiment on HT29 colon, 33%. Further, the growth with SNB-75 CNS is 26%; with SNB-19 CNS it was 81.8%; in the experiment with U251 CNS it was 89.4%; in the experiment with PC-3 prostate, 66.4%; in the experiment on SK-MEL-5 melanoma, 45.2%; in the experiment on UACC-62 melanoma, 59.4%. The growth is 86.8% in the experiment with LOX IMVI melanoma and 41.9% with SK-MEL-28 melanoma.

On to `COC(=O)Nc1nc2ccc(C(=O)C3CC3)cc2[nH]1`, for which the growth in the experiment with DU-145 prostate is 1.8% (active); in the experiment with K-562 leukemia, -15.1% (active); in the experiment with MALME-3M melanoma it was 63.2%; in the experiment on MDA-MB-231 breast it was 22.8%; in the experiment on RXF 393 renal, 4.26% (active); in the experiment on SF-268 CNS it was 29.7%. The growth with SF-295 CNS was -38.5% (active); with SF-539 CNS, -27.5% (active); with UACC-257 melanoma it was 27.5%; in the experiment on M14 melanoma, 7.18% (active); with HCT-15 colon, -1.31% (active); in the experiment with HT29 colon, 1.32% (active). Moreover, the growth in the experiment with SNB-75 CNS is 9.46% (active); in the experiment on SNB-19 CNS it was 13.5%; in the experiment on U251 CNS, 12.8%; with PC-3 prostate, 14.7%; in the experiment on SK-MEL-5 melanoma it was 8.13% (active); with UACC-62 melanoma, 30.3%. In addition, the growth in the experiment with LOX IMVI melanoma was 34.7%; in the experiment with SK-MEL-28 melanoma it was 49%.
